For 8 molecules, composite z-score and z-score results are on record in PubChem BioAssay.

Calls of active or inactive are those of the source. Unless noted, how the calls were made is not given here.

In assay [1] the test system is Wnt5a (protein binding on small-molecule microarray). The assay can be described thus: small molecules binding Wnt5a protein – biophysical, small-molecule microarray, 635/667 nm fluorescence, primary screen (AID 1142).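 Further: fluorescence read at 667 nm with signal to noise per printed feature.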 The note with it: 635 nm fluorescence, higher = more signal.
Assay [2] can be described thus: ATP-based viability of Huh7 replicon cells – cell-based, CellTiter-Glo luminescence, basal, 48 h, cytotoxicity control for HCV replication inhibitor project, primary screen (AID 1143).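 Further: Huh7 hepatoma cells carrying a hepatitis C replication reporter with no stimulus; test concentration not given here.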 The note with it: higher = more signal, called active from +8 up or from −8 down.
Assay [3] in a line: Pseudomonas biofilm growth suppression – PAO1 strain, BacTiter-Glo luminescence, LB-PBS, primary screen (AID 1144). The conditions noted are these: P. aeruginosa PAO1 biofilm, 12 h, higher = more signal.
A short description of assay [4]: basal CRE-LacZ reporter activity in PC12 – cell-based, unstimulated, primary screen (AID 1145). The note with it: no forskolin, luminescence, 4.5 h, higher = more signal, called active from +8 up or from −8 down.
The nature of assay [5]: forskolin-driven CRE-LacZ activity in PC12 – cell-based, CRE-LacZ reporter, forskolin-stimulated, primary screen (AID 1146).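 Further: PC12 cells with 6xCRE LacZ reporter stimulated by forskolin 10 µM; beta-galactosidase reporter signal reflecting CREB driven transcription.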 The note with it: luminescence, 4.5 h, higher = more signal, called active from +8 up or from −8 down.
In assay [6] the target is Streptavidin (Streptomyces avidinii) (UniProt P22629). The assay can be described thus: compounds binding control protein streptavidin – biophysical, small-molecule microarray, 635/667 nm fluorescence, artefact control for SMM compound annotation, primary screen (AID 1147).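 Further: signal reflects streptavidin binding to arrayed compounds as a control protein.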 The note with it: higher = more signal.
Chain of Streptavidin (Streptomyces avidinii) (P22629 whole entry, looked up): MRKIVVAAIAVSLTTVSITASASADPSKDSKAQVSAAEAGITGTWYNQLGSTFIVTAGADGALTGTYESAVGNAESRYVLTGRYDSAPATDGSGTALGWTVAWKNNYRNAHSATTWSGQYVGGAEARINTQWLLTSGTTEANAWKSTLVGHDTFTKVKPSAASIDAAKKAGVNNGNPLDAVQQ
The nature of assay [7]: probe aInhba binding on compound microarray – biochemical, small-molecule microarray, 635/667 nm fluorescence, primary screen (AID 1148).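 Further: score merges 667nm spot fluorescence with signal-to-noise for antibody binding to printed compounds.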 The conditions noted are these: higher = more signal.
Assay [8] deals with Torsin-1A (Homo sapiens) (UniProt O14656). The assay can be described thus: TOR1A wild-type binding on microarray – cell lysate, small-molecule microarray, lysate, 635/667 nm, primary screen (AID 1149). The note with it: COS7 hTOR1A-WT lysate, 635 nm fluorescence, higher = more signal.
Chain of Torsin-1A (Homo sapiens) (O14656 whole entry, looked up): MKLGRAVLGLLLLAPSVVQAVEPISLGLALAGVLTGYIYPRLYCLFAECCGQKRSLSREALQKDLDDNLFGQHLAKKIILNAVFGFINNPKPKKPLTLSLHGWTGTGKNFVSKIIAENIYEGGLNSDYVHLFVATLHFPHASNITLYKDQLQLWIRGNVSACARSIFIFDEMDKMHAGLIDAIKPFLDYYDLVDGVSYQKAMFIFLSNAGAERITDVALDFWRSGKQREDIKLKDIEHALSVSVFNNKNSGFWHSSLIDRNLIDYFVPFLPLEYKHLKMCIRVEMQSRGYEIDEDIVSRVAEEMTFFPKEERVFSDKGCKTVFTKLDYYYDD
Assay [9] shares this target. The assay is described as follows: torsin A mutant lysate binding on microarrays – cell lysate, small-molecule microarray, COS7 lysate, 635/667 nm fluorescence, primary screen (AID 1150).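 Further: score pools 667 nm emission and signal to noise measuring lysate protein binding.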 The note with it: COS7 hTOR1A mutant lysate, 635 nm fluorescence, higher = more signal.
Assay [10] has as its system Sonic hedgehog protein (Shh). The assay can be described thus: Sonic hedgehog microarray binding compounds – biochemical, small-molecule microarray, 635/667 nm fluorescence, primary screen (AID 1151).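 Further: Shh protein binding to compounds spotted on small-molecule microarray slides; score combines spot fluorescence intensity with signal-to-noise across triplicate slides.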 The note with it: 635 nm fluorescence, higher = more signal.
A short description of assay [11]: optical density shifts of acrAB sulA E. coli – strain DRC41, OD650, 48 h, E. coli filamentation inducer project, primary screen (AID 1152).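 Further: E. coli MC1000 strain DRC41 lacking acrAB efflux pump and sulA.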 The note with it: higher = more signal, called active from +8 up or from −8 down.
Assay [12] in a line: probe aLefty1 binding on compound microarray – biochemical, small-molecule microarray, 635/667 nm fluorescence, primary screen (AID 1153).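 Further: score merges spot fluorescence with signal-to-noise ratio from the scanned slide images.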 The conditions noted are these: higher = more signal.
The nature of assay [13]: plasmodial surface anion channel blockers, osmotic lysis – cell-based, P. falciparum Indochina, OD700, 1 h, primary screen (AID 1154). The note with it: P. falciparum Indochina infected RBC osmotic lysis, higher = more signal, called active from +8 up or from −8 down.
The nature of assay [14]: plasmodial surface anion channel blockers, osmotic lysis – cell-based, P. falciparum Indochina, OD700, 2 h, primary screen (AID 1155).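 Further: lysis reports solute entry through the parasite surface anion channel PSAC.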 The conditions noted are these: P. falciparum Indochina infected erythrocytes, higher = more signal, called active from +8 up or from −8 down.
Assay [15] can be described thus: changes in parasitized red cell lysis, either direction – P. falciparum Indochina, OD700, 3 h, PSAC antagonist project, primary screen (AID 1156). The note with it: P. falciparum-infected erythrocytes, osmotic lysis, higher = more signal, called active from +8 up or from −8 down.
Assay [16] in a line: plasmodial surface anion channel blockers, osmotic lysis – cell-based, P. falciparum Indochina, OD700, 18 h, primary screen (AID 1157). The note with it: P. falciparum Indochina infected erythrocytes, osmotic lysis OD700, 18 h; higher = more signal, called active from +8 up or from −8 down.
Assay [17] in a line: S6 kinase pathway phospho-S6 level changes – cell-based, A549, cytoblot, luminescence, serum-stimulated, primary screen (AID 1158).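 Further: serum-stimulated A549 lung adenocarcinoma cells; signal is phosphorylated S6 detected by cytoblot immunostaining with HRP secondary.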 The note with it: 5 h, higher = more signal.
Assay [18] concerns the target NADPH oxidase 2 (Homo sapiens) (UniProt P04839). The assay is described as follows: compounds shifting NOX2 Amplex Red fluorescence – cell-based, HEK293-NOX2, PMA-stimulated, NOX inhibitor project, primary screen (AID 1159). Further: test concentration not given here. The note with it: 45 min, higher = more signal, called active from +8 up or from −8 down.
Assay [19] concerns the target NADPH oxidase 4 (Homo sapiens) (UniProt Q9NPH5). The assay can be described thus: compounds shifting NOX4 Amplex Red fluorescence – cell-based, HEK293-NOX4, tetracycline-induced, NOX inhibitor project, primary screen (AID 1160). The conditions noted are these: HEK293-NOX4, Amplex Red H2O2 fluorescence, 45 min; higher = more signal, called active from +8 up or from −8 down.

In assay [20] the target is NADPH oxidase 5 (Homo sapiens) (UniProt Q96PH1). The assay is described as follows: compounds shifting NOX5 Amplex Red fluorescence – cell-based, HEK293-NOX5, NOX inhibitor project, primary screen (AID 1161). The conditions noted are these: HEK293-NOX5, ionomycin, 45 min, higher = more signal.
Chain of NADPH oxidase 5 (Homo sapiens) (Q96PH1 whole entry, looked up): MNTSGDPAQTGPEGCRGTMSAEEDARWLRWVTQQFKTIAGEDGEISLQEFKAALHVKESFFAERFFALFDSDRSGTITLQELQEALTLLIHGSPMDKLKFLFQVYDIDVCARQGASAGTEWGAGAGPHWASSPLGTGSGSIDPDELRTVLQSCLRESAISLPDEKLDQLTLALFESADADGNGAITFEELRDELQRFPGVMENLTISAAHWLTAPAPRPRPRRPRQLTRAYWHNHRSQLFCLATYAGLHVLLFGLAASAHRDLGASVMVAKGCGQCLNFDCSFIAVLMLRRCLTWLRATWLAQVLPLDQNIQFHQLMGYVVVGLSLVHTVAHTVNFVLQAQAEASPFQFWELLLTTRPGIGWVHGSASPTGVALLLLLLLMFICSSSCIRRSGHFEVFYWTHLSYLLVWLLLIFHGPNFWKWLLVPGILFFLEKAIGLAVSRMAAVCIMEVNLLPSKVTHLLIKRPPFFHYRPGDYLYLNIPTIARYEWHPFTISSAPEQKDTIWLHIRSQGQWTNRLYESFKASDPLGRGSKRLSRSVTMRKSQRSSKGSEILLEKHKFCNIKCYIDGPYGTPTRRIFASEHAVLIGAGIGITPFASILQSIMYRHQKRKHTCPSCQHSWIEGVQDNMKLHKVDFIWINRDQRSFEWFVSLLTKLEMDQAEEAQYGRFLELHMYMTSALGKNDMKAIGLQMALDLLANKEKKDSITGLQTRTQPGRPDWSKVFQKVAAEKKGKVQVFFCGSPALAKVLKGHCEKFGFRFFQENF

Chain of NADPH oxidase 2 (Homo sapiens) (P04839 whole entry, looked up): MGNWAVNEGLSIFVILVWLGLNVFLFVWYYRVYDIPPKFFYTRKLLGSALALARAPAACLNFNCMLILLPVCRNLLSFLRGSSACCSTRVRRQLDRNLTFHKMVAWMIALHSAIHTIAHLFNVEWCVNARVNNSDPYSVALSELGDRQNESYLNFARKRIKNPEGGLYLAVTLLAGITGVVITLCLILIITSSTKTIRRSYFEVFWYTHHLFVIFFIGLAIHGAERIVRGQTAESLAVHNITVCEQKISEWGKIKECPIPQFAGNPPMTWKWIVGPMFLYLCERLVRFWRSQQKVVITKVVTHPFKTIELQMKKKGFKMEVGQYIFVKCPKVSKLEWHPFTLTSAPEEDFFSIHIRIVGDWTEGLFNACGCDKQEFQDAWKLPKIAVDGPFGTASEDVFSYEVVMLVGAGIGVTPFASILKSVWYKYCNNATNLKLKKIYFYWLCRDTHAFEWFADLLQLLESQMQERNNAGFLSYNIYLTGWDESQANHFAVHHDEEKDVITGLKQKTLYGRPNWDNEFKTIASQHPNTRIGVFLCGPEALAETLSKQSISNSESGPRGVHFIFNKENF
Chain of NADPH oxidase 4 (Homo sapiens) (Q9NPH5 whole entry, looked up): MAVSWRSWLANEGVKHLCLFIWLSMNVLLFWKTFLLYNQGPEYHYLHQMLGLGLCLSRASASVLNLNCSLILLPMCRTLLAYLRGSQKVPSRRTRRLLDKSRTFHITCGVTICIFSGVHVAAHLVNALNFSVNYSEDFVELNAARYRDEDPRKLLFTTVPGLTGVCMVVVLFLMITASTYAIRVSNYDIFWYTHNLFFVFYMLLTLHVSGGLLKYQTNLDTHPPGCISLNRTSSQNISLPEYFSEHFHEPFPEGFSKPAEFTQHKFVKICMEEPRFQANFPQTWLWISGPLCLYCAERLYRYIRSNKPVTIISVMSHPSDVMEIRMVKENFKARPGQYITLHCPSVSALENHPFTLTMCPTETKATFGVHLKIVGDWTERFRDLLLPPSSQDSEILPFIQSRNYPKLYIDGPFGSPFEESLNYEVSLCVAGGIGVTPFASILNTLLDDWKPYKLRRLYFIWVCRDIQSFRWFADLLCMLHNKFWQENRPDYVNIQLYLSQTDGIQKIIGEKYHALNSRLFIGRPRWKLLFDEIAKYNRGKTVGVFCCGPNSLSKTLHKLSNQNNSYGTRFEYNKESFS

On to `CC1(C)C2C=C(C(O)C3C=CC4C(=O)NC(=O)C4N3Nc3ccc(Cl)cc3Cl)C[C@@H]1C2` (stereo not given in full), for which the composite z-score was 0.696 in assay [1]; 0.961 in assay [6]; 0.0236 in assay [7]; -0.0995 with Torsin-1A (Homo sapiens) [8]; 1.09 in the assay with Torsin-1A (Homo sapiens) [9]; -0.193 in [10]. This molecule also had a composite z-score in assay [12] of 0.265. The z-score was -2.39 (inactive) in assay [2]; -0.418 (inactive) in [3]; 1.19 (inactive) in assay [4]; -0.0073 (inactive) in assay [5]; -4.41 (inactive) in assay [11]; 3.33 (inactive) in assay [13]. Moreover, the z-score in assay [14] is 0.916 (inactive); in assay [15] it was -2.43 (inactive); in [16], 1.19 (inactive); in assay [17] it was -1.38; in assay [18], -0.197 (inactive); in assay [19], -5.57 (inactive). In addition, the z-score in [20] is -3.46.
On to `COC(=O)[C@@]1(Cc2ccc(OC)cc2)[C@@H]2C(=CC(=O)[C@H]2CC(=O)C(=O)N2CCCC2)CN1C(=O)c1ccccc1`, for which the composite z-score in assay [1] is 0.292; in [6], 0.571; in [7], 0.0694; in the assay with Torsin-1A (Homo sapiens) [8], -0.234; with Torsin-1A (Homo sapiens) [9], 0.31; in assay [10], -1.35. In assay [12], the composite z-score turned out to be 0.114. Besides, the z-score in assay [2] is -1.76 (inactive); in assay [3], 0.745 (inactive); in assay [4], -0.754 (inactive); in [5], 0.0528 (inactive); in [11], -0.97 (inactive); in assay [13] it was 5.48 (inactive). In addition, the z-score was 0.368 (inactive) in [14]; 1.51 (inactive) in [15]; 1.18 (inactive) in [16]; 0.0866 in assay [17]; 0.143 (inactive) in [18]; 1.54 (inactive) in assay [19]. Also, the z-score in assay [20] came out at 1.14.
Take `O=C1C[C@@](C(=O)NCCN2CCOCC2)(c2ccc([N+](=O)[O-])cc2)[C@@H](c2ccc(CO)cc2)N1CC12CC3CC(CC(C3)C1)C2`: the composite z-score worked out at 0.455 in assay [1]; 0.379 in assay [6]; 0.0154 in assay [7]; 0.179 in the assay with Torsin-1A (Homo sapiens) [8]; 1.21 with Torsin-1A (Homo sapiens) [9]; 1.37 in assay [10]. This molecule registered a composite z-score in [12] of 0.394. Moreover, the z-score in [2] is -5.78 (inactive); in assay [3] it was 0.881 (inactive); in [4], 1.62 (inactive); in assay [5], -0.0481 (inactive); in [11], -3.18 (inactive); in assay [13], 4.51 (inactive). Further, the z-score was 1.23 (inactive) in assay [14]; 1.24 (inactive) in [15]; 0.548 (inactive) in assay [16]; 0.101 in assay [17]; -4.27 (inactive) in assay [18]; -2.56 (inactive) in assay [19]. Further, the z-score in assay [20] was -1.06.
For the molecule `CCN(CC)c1ccc(N2CC=CC34O[C@@H]5C=CCCOC(=O)C5[C@H]3C(=O)N(CCCCCCO)[C@@H]4C2=O)cc1` (stereo not given in full), the composite z-score in assay [1] is -0.212; in assay [6], -0.729; in assay [7], -0.209; in the assay with Torsin-1A (Homo sapiens) [8], 0.454; in the assay with Torsin-1A (Homo sapiens) [9] it was 1.57; in [10] it was -0.179. The molecule further showed a composite z-score in assay [12] of -0.0361. For the same molecule, the z-score in assay [2] is -1.32 (inactive); in assay [3], -1.35 (inactive); in assay [4], -1.85 (inactive); in [5], -0.716 (inactive); in assay [11] it was 3.12 (inactive); in assay [13], 1.25 (inactive). Also, the z-score is 0.392 (inactive) in [14]; 0.474 (inactive) in assay [15]; -0.53 (inactive) in assay [16]; 0.872 in [17]; -0.089 (inactive) in assay [18]; 0.576 (inactive) in [19]. Moreover, in assay [20], the z-score is 0.762.
For `C=C(C(=O)CC[C@@H](OC(=O)c1cccnc1)c1ccccc1OCCO)C(C)C`, the composite z-score in assay [1] is -0.0008; in assay [6], -0.405; in assay [7], -0.0112; in the assay with Torsin-1A (Homo sapiens) [8] it was 0.784; with Torsin-1A (Homo sapiens) [9], 0.962; in assay [10], 1.37. This molecule yielded a composite z-score in assay [12] of 0.106. For the same molecule, the z-score was -1.25 (inactive) in assay [2]; -0.0644 (inactive) in [3]; 8.13 (active) in assay [4]; 1.17 (inactive) in assay [5]; 0.151 (inactive) in assay [11]; 15.1 (active) in assay [13]. The z-score in [14] was 2.08 (inactive); in assay [15], 0.759 (inactive); in assay [16], 0.601 (inactive); in assay [17], 0.149; in assay [18] it was -0.551 (inactive); in assay [19], -0.118 (inactive). Further, in [20], the z-score is -1.34.
With `CN1C(=O)C2C=CC(C(O)C3CC=CCC3)N(N(c3ccccc3)c3ccccc3)C2C1=O` (stereo not given), the composite z-score in assay [1] was 0.155; in assay [6], 0.184; in [7], 0.027; with Torsin-1A (Homo sapiens) [8], 0.36; with Torsin-1A (Homo sapiens) [9], -0.368; in assay [10] it was 0.0122. In addition, the composite z-score in [12] came to 0.329. The z-score in assay [2] is 0.909 (inactive); in assay [3], 0.472 (inactive); in [4] it was 0.629 (inactive); in assay [5], 0.47 (inactive); in assay [11] it was -0.866 (inactive); in assay [13], 0.19 (inactive). Also, the z-score in assay [14] was 1.01 (inactive); in assay [15], -0.255 (inactive); in assay [16] it was 1.29 (inactive); in [17], -0.496; in assay [18] it was -0.625 (inactive); in [19], 0.21 (inactive). In addition, in [20], the z-score came to 0.224.
Consider `CCCC[C@@H]1C[C@H]1[C@@H](NC(=O)c1ccccc1)c1ccc(C(=O)OC)cc1`, for which the composite z-score in [1] was 0.106; in assay [6] it was -0.279; in [7], -0.018; in the assay with Torsin-1A (Homo sapiens) [8], -2.83; with Torsin-1A (Homo sapiens) [9] it was -0.686; in assay [10], -1.11. Besides, the composite z-score in assay [12] came out at 0.357. In addition, the z-score in [2] was -0.977 (inactive); in assay [3], -0.485 (inactive); in assay [4], 0.576 (inactive); in [5], 0.0003 (inactive); in assay [11] it was -2.42 (inactive); in [13], 12.2 (active). For the same molecule, the z-score in assay [14] was 1.91 (inactive); in assay [15], 0.57 (inactive); in [16], 0.643 (inactive); in [17], -0.728; in assay [18] it was -1.14 (inactive); in [19], -2.96 (inactive). In assay [20], the z-score was -0.585.
With `C[N+](C)(C)CCCCNC(=O)[C@H]1C[C@H]2C(=O)N3CCC[C@H]3C(=O)N2[C@H]1c1cccc(OCCO)c1`, the composite z-score is 0.0504 in [1]; -0.704 in [6]; 0.0569 in assay [7]; -0.215 with Torsin-1A (Homo sapiens) [8]; 0.678 in the assay with Torsin-1A (Homo sapiens) [9]; 2 in assay [10]. The same molecule showed a composite z-score in assay [12] of 0.0861. In addition, the z-score is 0.254 (inactive) in assay [2]; -0.148 (inactive) in assay [3]; -0.667 (inactive) in assay [4]; -0.359 (inactive) in [5]; 0.364 (inactive) in [11]; 3.34 (inactive) in assay [13]. In addition, the z-score was 0.503 (inactive) in [14]; -0.78 (inactive) in assay [15]; 0.277 (inactive) in assay [16]; -0.555 in assay [17]; -1.52 (inactive) in assay [18]; 0.00366 (inactive) in [19]. Also, in assay [20], the z-score was -1.41.
